The text below walks through data of PubChem BioAssay (Tox21).

Assay [1] is described as follows: qHTS RealTime-Glo MT Cell Viability Assay in HEK293 cells - 0 hour (AID 1224880). Note: top concentration of the series differs between compounds; nearly all actives have a fitted effect of over 45% in size. The method, boiled down: (§1)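 qHTS format; HEK293 cells with NanoLuc/prosubstrate reagent, 37 C/5% CO2 for 5 h pre-dosing; compounds 23 nL in DMSO; luminescence at each time point reflects viable cells.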
Assay [2] is described as follows: A CellTox Green Cytotoxicity Assay to monitor cytotoxicity in HEK293 cells - 32 hour (AID 1224881). Note: nearly all actives have a fitted effect of over 40% in size. Note: potency is the fitted concentration of half-maximal effect. Summed up:
(§2)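 Each value comes from one timepoint of a single continuous run in which HEK293 cells with CellTox Green were exposed to compound for up to 40 h at 37 C, dye fluorescence rising with cell death.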

Assay [3] is described as follows: A CellTox Green Cytotoxicity Assay to monitor cytotoxicity in HepG2 cells - 0 hour (AID 1224882). Note: nearly all actives have a fitted effect of over 35% in size. Note: potency is the fitted concentration of half-maximal effect. The method, boiled down:
(§3)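 Continuous culture of HepG2 cells with a membrane-impermeant DNA dye; rising fluorescence marks dead cells. Compound exposure lasted up to 40 h at 37 C, with reads every 8 h from 0 h.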

Assay [4] in a line: A CellTox Green Cytotoxicity Assay to monitor cytotoxicity in HepG2 cells - 32 hour (AID 1224883). Note: nearly all actives have a fitted effect of over 50% in size. Note: potency is the fitted concentration of half-maximal effect. The method, boiled down:
as §3

Assay [5] is described as follows: qHTS RealTime-Glo MT Cell Viability Assay in HEK293 cells - 24 hour (AID 1224886). For activity change, negative = cytotoxicity: top concentration of the series differs between compounds. Note: nearly all actives have a fitted effect of over 50% in size. Note: potency is the fitted concentration of half-maximal effect. The method, boiled down:
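Nonlytic real-time viability readout: viable cells convert prosubstrate to NanoLuc substrate, giving luminescence proportional to live cell number. HEK293, 600 cells/well, compound added after 5 h, continuous culture at 37 C.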

A short description of assay [6]: qHTS RealTime-Glo MT Cell Viability Assay in HEK293 cells - 8 hour (AID 1224887). For activity change, negative = cytotoxicity: top concentration of the series differs between compounds. Note: nearly all actives have a fitted effect of over 50% in size. Note: potency is the fitted concentration of half-maximal effect. The method, boiled down:
as §1

The nature of assay [7]: A CellTox Green Cytotoxicity Assay to monitor cytotoxicity in HEK293 cells - 16 hour (AID 1224888). Note: nearly all actives have a fitted effect of over 35% in size. Note: potency is the fitted concentration of half-maximal effect. Summed up:
as §2

Assay [8] is described as follows: qHTS RealTime-Glo MT Cell Viability Assay in HepG2 cells - 0 hour (AID 1224889). Note: nearly all actives have a fitted effect of over 50% in size. The method, boiled down:
(§4)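 Luminescence read-out: viable HepG2 cells reduce a prosubstrate to a NanoLuc substrate, giving a signal proportional to live cell number. Reads taken at 0, 8, 16, 24, 32 and 40 h of compound exposure at 37 C.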

Assay [9] can be described thus: A CellTox Green Cytotoxicity Assay to monitor cytotoxicity in HepG2 cells - 8 hour (AID 1224890). Note: nearly all actives have a fitted effect of over 45% in size. Note: potency is the fitted concentration of half-maximal effect. Summed up: as §3
Assay [10] is described as follows: qHTS assay to identify small molecule antagonists of the estrogen receptor alpha (ER-alpha) signaling pathway using the BG1 cell line in the presence of 0.1 nM 17-beta-estradiol - cell viability counter screen (AID 1259241). Note: nearly all actives have a fitted effect of over 40% in size. Summed up:
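VM7Luc4E2 cells (endogenous ER-alpha, 4×ERE-luciferase), hormone-starved 5 days in charcoal-stripped FBS, were treated with compounds plus 0.1 nM 17beta-estradiol for 22 hr at 37C; viability read in same wells as CellTiter-Fluor live-cell protease fluorescence.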

Assay [11] is described as follows: qHTS assay to identify small molecule antagonists of the androgen receptor (AR) signaling pathway using the MDA cell line in the presence of 0.5 nM R1881 - cell viability counter screen (AID 1259242). Note: nearly all actives have a fitted effect of over 45% in size. Summed up:
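Fluorescence from CellTiter-Fluor, which reports protease activity of live cells, was read 30 min after reagent addition to MDA-kb2 cells that had been incubated 16 hr with compound and 0.5 nM R1881.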

The nature of assay [12]: qHTS assay to identify small molecule HDAC inhibitors (AID 1259364). Note: top concentration of the series differs between compounds; nearly all actives have a fitted effect of over 45% in size. The method, boiled down: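 Endogenous HDAC class I/II activity was measured in wild-type HCT-116 cells by HDAC-Glo luminescence after 2 h compound treatment.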
Assay [13] can be described thus: qHTS assay to identify small molecule HDAC inhibitors - cell viability counter screen (AID 1259365). Summed up: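 Wild-type HCT-116 cells were seeded at 1,500 per well, incubated overnight at 37 C, then exposed to compounds in DMSO for 2hr. Viability was read by CellTiter-Glo luminescence after 30min at room temperature.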
Assay [14] is described as follows: qHTS assay to identify small molecule agonists of the sonic hedgehog signaling (Shh) pathway - cell viability counter screen (AID 1259366). Note: nearly all actives have a fitted effect of over 50% in size. Note: potency is the fitted concentration of half-maximal effect. Summed up:
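NIH/3T3-derived 3T3 Gli1-Luc cells (stable Gli1-responsive firefly luciferase reporter) were seeded, rested 4 hr at 37 C/5% CO2, then exposed to compounds in DMSO for 24 hr; viability was read by CellTiter-Fluor fluorescence in the same wells.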

Assay [15] is described as follows: qHTS assay to identify small molecule antagonists of the sonic hedgehog signaling (Shh) pathway - cell viability counter screen (AID 1259367). Note: nearly all actives have a fitted effect of over 55% in size. Summed up: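 After a 4 hr settling period, 3T3 Gli1-Luc cells were treated with DMSO-dissolved chemicals and conditioned medium, kept 24 hr at 37C in 5% CO2, and assayed for viability by CellTiter-Fluor fluorescence following 1 hr reagent incubation.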

Assay [16] is described as follows: A CellTox Green Cytotoxicity Assay to monitor cytotoxicity in HEK293 cells - 8 hour (AID 1224884). Note: nearly all actives have a fitted effect of over 35% in size. The method, boiled down:
as §2

Assay [17] is described as follows: qHTS RealTime-Glo MT Cell Viability Assay in HepG2 cells - 16 hour (AID 1224885). Note: nearly all actives have a fitted effect of over 50% in size. The method, boiled down: as §4
The target in assay [18] is Estrogen receptor (Homo sapiens) (UniProt P03372). Description: qHTS assay to identify small molecule antagonists of the estrogen receptor alpha (ER-alpha) signaling pathway using the BG1 cell line in the presence of 0.1 nM 17-beta-estradiol (AID 1259244). Note: nearly all actives have a fitted effect of over 50% in size. Summed up:
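Quantitative high-throughput screen in VM7Luc4E2 cells: compound plus 0.1 nM E2 (final), 22 h, 37C, 5% CO2; ONE-Glo added, 30 min room temperature, luminescence measured.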

The target in assay [19] is Androgen receptor (Homo sapiens) (UniProt P10275). Description: qHTS assay to identify small molecule antagonists of the androgen receptor (AR) signaling pathway using the MDA cell line in the presence of 0.5 nM R1881 (AID 1259243). Note: nearly all actives have a fitted effect of over 50% in size. The method, boiled down: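 Inhibition of R1881 (0.5 nM final) induced reporter signal was measured in human MDA-kb2 cells; note the MMTV promoter also responds to GR. Exposure lasted 16 hr at 37C.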

Assay [20] can be described thus: qHTS assay to identify small molecule phospholipidosis (PLD) inducers (AID 1259344; active = well fitted curve in the direction sought with a large enough effect; an effect the other way counts as inactive or inconclusive). The method, boiled down: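 HepG2 cells grown on collagen I take up LipidTOX Red while exposed to compound for 24 h; after fixation they are imaged at 20x and pit metrics are extracted.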

Values without a mark were called inactive. Inconclusive results are not listed. Active and inactive are the calls of the source. Unless noted, calls come from the whole dose curve; as a rule, active = well fitted curve in the direction sought with a large enough effect in the repeat runs; inconclusive = weak or mixed curves; inactive = no such curve, though single readings can be large; an effect the other way counts as inactive or inconclusive.
% is set by controls: 0 for no effect and ±100 for the full control effect.

Chain of Estrogen receptor (Homo sapiens) (P03372 whole entry, looked up): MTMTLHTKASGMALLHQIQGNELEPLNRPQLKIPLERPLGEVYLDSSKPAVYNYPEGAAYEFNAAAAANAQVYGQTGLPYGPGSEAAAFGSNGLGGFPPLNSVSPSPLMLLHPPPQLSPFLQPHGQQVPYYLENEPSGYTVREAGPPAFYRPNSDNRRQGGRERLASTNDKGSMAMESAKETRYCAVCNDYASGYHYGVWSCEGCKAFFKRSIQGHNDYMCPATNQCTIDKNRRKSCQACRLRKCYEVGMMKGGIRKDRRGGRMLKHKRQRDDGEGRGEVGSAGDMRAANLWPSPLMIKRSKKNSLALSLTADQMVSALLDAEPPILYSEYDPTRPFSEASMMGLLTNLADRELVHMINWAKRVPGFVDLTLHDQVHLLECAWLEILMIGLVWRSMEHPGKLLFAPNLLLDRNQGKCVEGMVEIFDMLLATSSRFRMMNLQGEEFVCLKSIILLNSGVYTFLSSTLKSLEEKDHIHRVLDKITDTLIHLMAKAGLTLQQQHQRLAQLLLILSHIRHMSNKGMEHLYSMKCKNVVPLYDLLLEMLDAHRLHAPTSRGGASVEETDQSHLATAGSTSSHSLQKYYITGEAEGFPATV
Chain of Androgen receptor (Homo sapiens) (P10275 whole entry, looked up): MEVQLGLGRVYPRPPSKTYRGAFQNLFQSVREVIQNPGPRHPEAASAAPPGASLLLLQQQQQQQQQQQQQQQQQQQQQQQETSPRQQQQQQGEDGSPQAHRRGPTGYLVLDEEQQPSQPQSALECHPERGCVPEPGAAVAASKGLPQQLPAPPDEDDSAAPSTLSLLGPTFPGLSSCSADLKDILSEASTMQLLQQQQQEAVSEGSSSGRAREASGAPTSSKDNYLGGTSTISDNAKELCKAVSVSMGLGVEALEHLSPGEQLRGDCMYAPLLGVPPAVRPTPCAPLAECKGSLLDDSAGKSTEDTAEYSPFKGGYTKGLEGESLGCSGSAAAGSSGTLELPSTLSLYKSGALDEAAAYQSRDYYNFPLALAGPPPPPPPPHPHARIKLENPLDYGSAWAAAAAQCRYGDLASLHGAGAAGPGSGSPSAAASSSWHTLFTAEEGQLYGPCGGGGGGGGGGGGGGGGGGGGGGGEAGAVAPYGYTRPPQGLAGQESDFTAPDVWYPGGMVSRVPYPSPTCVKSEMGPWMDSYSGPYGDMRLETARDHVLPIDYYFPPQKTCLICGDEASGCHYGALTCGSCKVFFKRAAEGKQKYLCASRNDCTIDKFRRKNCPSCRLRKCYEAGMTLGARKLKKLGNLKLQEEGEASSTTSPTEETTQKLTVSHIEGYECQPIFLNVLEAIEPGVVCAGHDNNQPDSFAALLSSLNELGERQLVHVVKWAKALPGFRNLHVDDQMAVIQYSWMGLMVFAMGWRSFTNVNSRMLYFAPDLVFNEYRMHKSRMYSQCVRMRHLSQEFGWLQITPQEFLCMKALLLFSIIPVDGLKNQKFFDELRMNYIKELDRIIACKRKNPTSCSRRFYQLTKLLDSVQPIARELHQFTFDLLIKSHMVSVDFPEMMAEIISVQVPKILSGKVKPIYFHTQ

As to `CCCCCCCCCC(C)C=O` (stereo not drawn), the Potency entry in assay [1], in assay [5], in assay [6], in [8], in assay [10] and in [11] was “inactive” each time. In addition, the Potency result in assay [12], in assay [14] and in assay [15] was “inactive” in each case. The Potency in [2] is 21.9 µM (active); in [3] it was 24.5 µM (active); in assay [4] it was 21.9 µM (active); in [7], 21.9 µM (active); in assay [9] it was 24.5 µM (active). The result in assay [13] was inactive.
As to `O=c1c2ccccc2oc2ccccc12`, the Potency result in [1], in assay [3], in assay [4], in assay [16], in [5] and in [8] was “inactive” in each case. The Potency entry in assay [9], in assay [10], in assay [18], in assay [14] and in [15] was “inactive” in each case. Also, the molecule was classed as inactive in assay [17] and in [13].
Consider `Cc1c(N=C=O)cccc1N=C=O`, for which the Potency result in assay [1], in assay [2], in assay [3], in assay [16], in assay [5] and in assay [6] was “inactive” throughout. The Potency result in assay [7], in [8], in assay [9], in [10], in assay [11] and in [19] was “inactive” each time. Further, the Potency result in assay [12], in [14] and in [15] was “inactive” each time. Moreover, the molecule was classed as inactive in assay [17] and in assay [13].
Consider `CC1=CC(=C(c2ccc(N)cc2)c2ccc(N)cc2)C=CC1=N`, for which the activity change, negative = cytotoxicity in assay [1] was 12.8% [at 6.97 µM]; in assay [6], -15.3% [at 6.97 µM]; in [8], 9.14% [at 6.97 µM]; in [10] it was -17.9% [at 8.39 µM]; in assay [13], -17.7% [at 8.39 µM]. Besides, the cytotoxicity in assay [3] was 0.461% [at 6.97 µM]. The cytotoxicity increase in assay [4] is 0.891% [at 6.97 µM]; in assay [16], -4.58% [at 6.97 µM]; in [9], 1.46% [at 6.97 µM]. Moreover, the activity change in assay [7] was -0.601% [at 6.97 µM, hits give high values]. Also, the viability change, negative = cytotoxic in [11] is -23% [at 8.39 µM]; in [15], -16.1% [at 8.39 µM]. Further, in [20], the Potency entry was “inactive”. The activity change, negative = inhibition in assay [12] is -3.34% [at 8.39 µM].
As to `CCCc1nc(C)c2c(=O)[nH]c(-c3cc(S(=O)(=O)N4CCN(CC)CC4)ccc3OCC)nn12`, the Potency result in [1], in assay [2], in [3], in [4], in assay [6] and in [7] was “inactive” throughout. In addition, the Potency result in assay [8], in [9], in [10], in assay [11], in assay [19] and in assay [20] was “inactive” throughout. Also, the Potency result in [12], in assay [14] and in assay [15] was “inactive” throughout. Also, the outcome in assay [13] was inactive.
As to `CC(C)=CCC/C(C)=C/C=N/O`, the Potency result in assay [1], in assay [3], in assay [4], in [5], in assay [8] and in [9] was “inactive” throughout. The Potency result in assay [10], in [11], in assay [18], in [12], in assay [14] and in assay [15] was “inactive” in each case. Also, the call in assay [17] and in assay [13] was inactive.
With `O=C(O)c1c2ccccc2cc2ccccc12`, the Potency entry in assay [1], in [3], in assay [4], in [6], in [8] and in assay [9] was “inactive” each time. Also, the Potency entry in assay [10], in assay [11], in assay [18], in assay [12], in assay [14] and in assay [15] was “inactive” throughout. The result in assay [17] was inactive.
As to `CCCN(C1CCN(C(=O)C2CCNCC2)CC1)[C@@H]1CCc2ccc(OC)cc2C1`, the Potency result in assay [1], in [3], in assay [6], in [8], in [9] and in [10] was “inactive” throughout. Moreover, the Potency result in assay [19], in [12] and in assay [15] was “inactive” throughout. The molecule was classed as inactive in assay [17].
On to `Cc1nc2sccn2c(=O)c1CCN1CCC(=C(c2ccc(F)cc2)c2ccc(F)cc2)CC1`, for which the Potency result in assay [2], in [3], in [4], in assay [16], in [7] and in [8] was “inactive” each time. In addition, the Potency result in [9], in assay [10], in assay [11], in [12], in assay [14] and in assay [15] was “inactive” in each case. For the same molecule, the Potency is 3.38 µM (active) in assay [5] and 3.01 µM (active) in [6]. Besides, the call in [13] was inactive.
Regarding `Oc1ccc(CCNCCCCCCNCCc2ccccc2)cc1O`, the Potency result in [1], in assay [2], in [3], in assay [16], in [7] and in assay [8] was “inactive” throughout. The Potency result in assay [9], in assay [11], in assay [18], in [20] and in assay [12] was “inactive” throughout. Also, the molecule was classed as inactive in assay [17] and in assay [13]. For the same molecule, the Potency in assay [5] was 23.9 µM (active); in assay [14] it was 29.8 µM (active).
As for `O=C(N[C@@H](Cc1ccccc1)[C@@H](O)C(=O)N1C[C@@H](O)[C@@H](O)C1)c1cc2cc(Cl)ccc2[nH]1`, the Potency entry in assay [1], in assay [2], in assay [3], in assay [16], in assay [6] and in assay [7] was “inactive” each time. Further, the Potency entry in assay [8], in assay [10] and in assay [12] was “inactive” in each case. In addition, the molecule was classed as inactive in assay [17] and in [13].
Consider `CCN(CCCCOC(=O)c1ccc(OC)c(OC)c1)C(C)Cc1ccc(OC)cc1` (stereo not drawn), for which the Potency entry in [1], in assay [2], in assay [3], in assay [16], in assay [7] and in assay [8] was “inactive” throughout. The Potency entry in assay [9], in assay [10], in assay [11], in assay [20], in [12] and in assay [14] was “inactive” throughout. Besides, the Potency entry in assay [15] is “inactive”. The molecule was called inactive in assay [17] and in assay [13].
